Each structure is given as a SMILES string.

Format in all cases: functional
For experiment [1], the system named is Plasmodium falciparum. As to the kind of experiment: GSK_TCMDC: Inhibition of Plasmodium falciparum 3D7 in whole red blood cells, using parasite LDH activity as an index of growth. Test compounds present at 2uM.
Experiment [2] concerns Plasmodium falciparum. As to the kind of experiment: GSK_TCMDC: Inhibition of Plasmodium falciparum Dd2 in whole red blood cells, using parasite LDH activity as an index of growth. Test compounds present at 2uM.
For another experiment, the system named is HepG2. As to the kind of experiment: GSK_TCMDC: Percent inhibition of human HepG2 cell line. Test compounds present at 10uM.

As for `COC(=O)c1ccc(OCC(O)CO)cc1O` (stereo not drawn), the figures for the Inhibition in the experiment with Plasmodium falciparum [1], in the experiment with Plasmodium falciparum [2] and with HepG2 were 100%, 23% and 4%, respectively.
On the same counts, the results for `CCN(CCNC(=O)Cn1c(C)cc2cc([N+](=O)[O-])ccc21)c1cccc(C)c1` are 97%, 95% and 0%.
Regarding `Cc1nc(C)c(-c2ccc(C(F)(F)F)cc2)c(O)c1Br`, the Inhibition (commonly the drop in the measured response relative to a control, in per cent) was 98% in the experiment with Plasmodium falciparum [1], 96% in the experiment with Plasmodium falciparum [2] and 0% in the experiment with HepG2.
In the case of `COc1ccc2nccc([C@@H](O)CN3CCC(NCc4cc5c(F)ccc(F)c5[nH]4)CC3)c2c1.O=C(O)C(=O)O`, the values for the Inhibition with Plasmodium falciparum [1], in the experiment on Plasmodium falciparum [2] and in the experiment with HepG2 were 100%, 67% and 29%, respectively.
For `CCOc1ccc(C(=O)Nc2cc(Br)c3c(c2)CNCC3)cc1C(F)(F)F.Cl`, in that order: 98%, 22% and 15%.
On to `CCn1ncc2c(N3CCCC3=O)cc(C(=O)N[C@@H](Cc3ccccc3)[C@H](O)CNC(C)(C)c3cccc(OC)c3)cc21`, for which the Inhibition in the experiment with Plasmodium falciparum [1] is recorded as 98%; in the experiment on Plasmodium falciparum [2], 97%; with HepG2, 6%.
For the compound `CC(C)CC(=O)N1CCNC[C@@H]1C(=O)NCc1ccc(Cl)c(Cl)c1.O=C(O)C(F)(F)F`, the Inhibition with Plasmodium falciparum [1] is reported as 99%; with Plasmodium falciparum [2] it was 16%; in the experiment with HepG2, 0%.
As to `O=c1cc(NCCCCNCc2cccc(C(F)(F)F)c2)[nH]c2ccccc12`, the values for the Inhibition in the experiment on Plasmodium falciparum [1], in the experiment with Plasmodium falciparum [2] and in the experiment with HepG2 were 94%, 34% and 13%, respectively.
In the case of `CC(C)(C)c1ccc(CN2CCC(CNC(=O)c3cc(-c4cccc(C(F)(F)F)c4)cs3)C2)cc1.O=C(O)C(F)(F)F` (stereo not drawn), the results for the Inhibition in the experiment with Plasmodium falciparum [1], in the experiment on Plasmodium falciparum [2] and with HepG2 were 100%, 84% and 80%, respectively.
As to `Cc1cc(N(C)C2CCN(CC3CCCCC3)C2)nc(Nc2ccc(Cl)cc2)n1` (stereo not drawn), the Inhibition is on record as 98% in the experiment with Plasmodium falciparum [1], 35% with Plasmodium falciparum [2] and 0% in the experiment on HepG2.
On the same counts, the results for `O=C(Cc1cccs1)NCC(c1ccccc1Cl)c1c[nH]c2ccccc12` (stereo not drawn) are 91%, 56% and 12%.
Regarding `CC(C)(Oc1ccc(Cl)cc1)C(=O)NCCC1CCN(CCCCCNC(=O)/C=C/c2ccc(Cl)c(Cl)c2)CC1`, the Inhibition in the experiment with Plasmodium falciparum [1] is reported as 87%; in the experiment on Plasmodium falciparum [2] it was 37%; in the experiment with HepG2, 73%.
On the same counts, the results for `Cc1noc(-c2ccccc2)c1CN1CCCC2(CC(C(=O)NCc3cccc(F)c3F)=NO2)C1.O=C(O)C(F)(F)F` (stereo not drawn) are 85%, 28% and 0%.
For `Cn1nccc1C(=O)NCCNCc1cccc(-c2csc(-c3nc4ccccc4[nH]3)c2)c1.O=C(O)C(F)(F)F`, in that order: 100%, 2% and 30%.
On the same counts, the results for `COc1cc(C(F)(F)F)c2cc(CNCCCNc3nc4ccccc4[nH]3)[nH]c2c1` are 100%, 0% and 60%.
`Cc1c(S(=O)(=O)Nc2cccc(CCN3CCCCC3CCN3CCCC3)c2)sc2ccc(Cl)cc12` (stereo not drawn): the Inhibition in the experiment on Plasmodium falciparum [1] is 93%; with Plasmodium falciparum [2], 10%; in the experiment on HepG2, 22%.
On the same counts, the results for `COc1ccc(CCN2CCC(NCc3cccc(N(C)C)c3)CC2)cc1` are 98%, 7% and 18%.
On to `CCCCNC[C@@H](O)[C@H](Cc1ccccc1)NC(=O)c1cc(NCC)cc(N2CCCCS2(=O)=O)c1.Cl`, for which the results for the Inhibition in the experiment with Plasmodium falciparum [1], in the experiment with Plasmodium falciparum [2] and in the experiment with HepG2 were 99%, 98% and 11%, respectively.
Consider `FC(F)(F)c1ccc2[nH]c(-c3ccc(-c4cccc(CNCCN5CCNCC5)c4)cc3)nc2c1.O=C(O)C(F)(F)F`, for which the Inhibition is on record as 92% in the experiment with Plasmodium falciparum [1], 2% in the experiment on Plasmodium falciparum [2] and 13% in the experiment on HepG2.
For `CC(Nc1ccnc2cc(Cl)ccc12)c1ccc(S(N)(=O)=O)cc1` (stereo not drawn), in that order: 96%, 21% and 5%.
For `Cc1cc(C)cc(-n2c(C)cc(/C=C3\SC(=Nc4ccc(Cl)cc4)NC3=O)c2C)c1`, in that order: 97%, 97% and 12%.
For `CN1CCN(c2ccc(Nc3nc(N)c4ccn(C5CCC5)c4n3)cc2)CC1.O=C(O)C(F)(F)F`, in that order: 93%, 47% and 0%.
Turning to `CC(=O)N[C@@H]1c2cc(C(C)=O)ccc2OC(C)(C)[C@@H]1O`, the results for the Inhibition in the experiment with Plasmodium falciparum [1], in the experiment with Plasmodium falciparum [2] and with HepG2 were 97%, 3% and 15%, respectively.
For `COc1ccc(CCNCCCCCCNCCc2ccc(Cl)c3ccccc23)cc1OC.Cl`, in that order: 100%, 28% and 100%.
For `COc1cccc2c(N/N=C/c3ccccc3[N+](=O)[O-])ccnc12`, in that order: 99%, 43% and 8%.
For `O=C(O)C(F)(F)F.O=S(=O)(NC1CCN(c2ccnc3cc(Cl)ccc23)C1)c1cccs1` (stereo not drawn), in that order: 100%, 76% and 6%.
Regarding `CCCc1cc(Cc2cnc(N)nc2N)cc(OCCCCCC(=O)O)c1OC.Cl`, the Inhibition came to 95% with Plasmodium falciparum [1], 2% in the experiment on Plasmodium falciparum [2] and 8% in the experiment with HepG2.
For `CC(NC(=O)c1ccc(O)c(-c2ccc(Cl)c(Cl)c2)c1)C(=O)NCCN1CCOCC1` (stereo not drawn), in that order: 87%, 7% and 2%.
As for `Cc1nc(-c2cccc(Nc3ccnc4cc(-c5nccs5)ccc34)c2)no1.Cl`, the Inhibition was found to be 99% in the experiment on Plasmodium falciparum [1], 90% in the experiment on Plasmodium falciparum [2] and 37% in the experiment with HepG2.
On the same counts, the results for `Cc1cccc(C)c1C1CCN(C2CCC(NC(=O)/C=C/c3ccccc3)CC2)CC1` (stereo not drawn) are 100%, 45% and 42%.
For the compound `CCN(CCN(C)C)Cc1ccc(-c2ccc(NS(=O)(=O)c3cccc(Cl)c3)cc2)cc1.O=C(O)C(F)(F)F`, the Inhibition was 97% in the experiment on Plasmodium falciparum [1], 40% in the experiment on Plasmodium falciparum [2] and 43% in the experiment with HepG2.
For `CCc1nc2ccc(C(=O)OC)nc2n1Cc1ccc2oc(-c3ccccc3N)c(Br)c2c1`, in that order: 93%, 75% and 8%.
For `COc1ccc(CN2CCCC(N3CC4(OC3=O)c3ccccc3-c3ccccc34)C2)c(O)c1` (stereo not drawn), the Inhibition in the experiment with Plasmodium falciparum [1] was determined as 92%; in the experiment with Plasmodium falciparum [2] it was 34%; with HepG2, 14%.
With `CN1CCN(CC(=O)Nc2ccc(-c3ccc(-c4nc5cc(C(F)(F)F)ccc5[nH]4)cc3)cc2)CC1`, the figures for the Inhibition in the experiment with Plasmodium falciparum [1], in the experiment on Plasmodium falciparum [2] and in the experiment on HepG2 were 100%, 98% and 43%, respectively.
For the compound `CC(=O)c1cccc(S(=O)(=O)NCCCNc2nc3cc(C)cc(C)c3cc2C#N)c1`, the values for the Inhibition in the experiment on Plasmodium falciparum [1], in the experiment on Plasmodium falciparum [2] and in the experiment with HepG2 were 95%, 75% and 11%, respectively.
On the same counts, the results for `O=C(Nc1cccc(-c2ccc(CN3CCCC3)cc2)c1)c1cccc(Cl)c1.O=C(O)C(F)(F)F` are 100%, 61% and 32%.
For `CC(=O)Nc1ccc(OCCCCN(Cc2ccccc2C(F)(F)F)c2ccc(C#N)c(C(F)(F)F)c2)c(Cl)c1`, in that order: 98%, 71% and 0%.
In the case of `Br.CCCN(CCCCCCN(CCC)CCc1ccc(O)c(O)c1)CCc1ccc(O)cc1`, the Inhibition in the experiment on Plasmodium falciparum [1] came out at 90%; with Plasmodium falciparum [2], 5%; in the experiment with HepG2 it was 0%.
As to `COc1ccc(N2CCN(CCc3ccc(NC(=O)c4ccc([N+](=O)[O-])cc4)cc3)CC2)c(OC)c1`, the Inhibition was 83% in the experiment on Plasmodium falciparum [1], 0% in the experiment with Plasmodium falciparum [2] and 45% in the experiment on HepG2.
For the compound `CN1CCN(CCCN(Cc2csc(-c3ccc(CNCc4ccccc4)cc3)n2)S(=O)(=O)c2ccc(F)cc2)CC1.O=C(O)C(F)(F)F`, the Inhibition in the experiment with Plasmodium falciparum [1] is given as 100%; in the experiment on Plasmodium falciparum [2], 80%; in the experiment on HepG2 it was 21%.
Take `CCN(CC)S(=O)(=O)c1ccc(C(=O)Oc2ccccc2N(Cc2ccc(OC)cc2)C2=NS(=O)(=O)c3ccccc32)cc1`: the figures for the Inhibition in the experiment with Plasmodium falciparum [1], with Plasmodium falciparum [2] and in the experiment with HepG2 were 98%, 63% and 0%, respectively.
Regarding `CCCCNC(=O)[C@@H](NC(=O)c1ccc(O)c(-c2ccc(Cl)c(Cl)c2)c1)C(C)C`, the Inhibition in the experiment with Plasmodium falciparum [1] is given as 97%; with Plasmodium falciparum [2], 98%; in the experiment with HepG2, 0%.
For `O=C(NC1CCN(CCN2CCC(c3c[nH]c4ccccc34)CC2)CC1)c1ccc(-c2ccc(C(F)(F)F)cc2)cc1`, in that order: 99%, 100% and 100%.
As to `O=C(Nc1cccc(CN2CCCN(Cc3cccc(Cl)c3)CC2)c1)c1ccc(-c2ccccc2)cc1.O=C(O)C(F)(F)F`, the Inhibition was determined as 86% with Plasmodium falciparum [1], 14% in the experiment with Plasmodium falciparum [2] and 44% in the experiment on HepG2.
On the same counts, the results for `O=C(Nc1cccc(C(F)(F)F)c1)c1ccc(S(=O)(=O)NC2CCN(CC3CCCCC3)CC2)cc1.O=C(O)C(F)(F)F` are 83%, 0% and 25%.
For `COc1c(C2CCN(CCCCNC(=O)c3ccc(-c4ccc(C(=O)C(F)(F)F)cc4)cc3)CC2)ccc2c1CCCC2`, in that order: 81%, 33% and 99%.
`Cl.O=C(OCC1CCN(Cc2ccccc2)C1)c1ccc(Cl)cc1` (stereo not drawn): the Inhibition with Plasmodium falciparum [1] turned out to be 100%; in the experiment on Plasmodium falciparum [2] it was 4%; with HepG2, 0%.
For `CC(C)(CNC(=O)[C@H]1CCCCN1)c1nc(-c2ccc(Cl)c(O)c2)c(-c2ccncc2)[nH]1.Cl`, in that order: 98%, 98% and 6%.
On the same counts, the results for `Cc1cccc(-c2nn(-c3ccccc3)cc2C(=O)Nc2nnc(C)o2)c1` are 84%, 63% and 38%.
On the same counts, the results for `COc1cc(CNCCCCCCNCc2cc(OC)cc3ccccc23)c2ccccc2c1.CS(=O)(=O)O` are 100%, 94% and 57%.
In the case of `COc1cc2nc(-c3ccccc3)nc(N3CCN(CC(=O)N4CCCC4)CC3)c2cc1OC`, the Inhibition in the experiment on Plasmodium falciparum [1] is given as 84%; with Plasmodium falciparum [2] it was 70%; with HepG2, 7%.
As for `COc1ccc(NC(=O)Nc2cccc(-c3ccncc3)c2)cc1N1CCN(C)CC1`, the Inhibition came to 98% in the experiment with Plasmodium falciparum [1], 57% in the experiment with Plasmodium falciparum [2] and 9% in the experiment with HepG2.
Regarding `CCn1c(Cc2ccccc2)nnc1Sc1ccc([N+](=O)[O-])c(C#N)c1`, the values for the Inhibition with Plasmodium falciparum [1], in the experiment with Plasmodium falciparum [2] and in the experiment with HepG2 were 93%, 72% and 8%, respectively.
On the same counts, the results for `Fc1ccc2[nH]c(-c3cccc(-c4cccc(CNCc5ccccc5)c4)c3)nc2c1.O=C(O)C(F)(F)F` are 100%, 52% and 24%.
Regarding `COc1nc2c(CCN3CC[C@H](NCc4ccc5c(c4)NC(=O)CO5)[C@H](O)C3)c(Cl)cnc2cc1F.Cl`, the Inhibition in the experiment with Plasmodium falciparum [1] worked out at 90%; in the experiment with Plasmodium falciparum [2], 22%; with HepG2, 21%.
On the same counts, the results for `C=CCc1c(C(=O)NCC23CC4CC(CC(C4)C2)C3)nc2ccccc2c1O` are 86%, 79% and 40%.
As for `Cc1cc(N[C@@H](Cc2ccccc2)C(=O)Nc2ccccc2)nc(NCC2CCCCC2)n1.O=C(O)C(F)(F)F`, the Inhibition is listed as 98% in the experiment on Plasmodium falciparum [1], 55% in the experiment with Plasmodium falciparum [2] and 12% in the experiment on HepG2.
On the same counts, the results for `O=C(Cc1ccc[n+]([O-])c1)Nc1cccc(-c2cccc(-c3nc4cc(F)ccc4[nH]3)c2)c1` are 92%, 98% and 28%.
For `Cc1[nH]c(C)c(-c2ccc(-c3ccc(OCC(F)(F)F)cc3)nc2)c(=O)c1Cl`, in that order: 94%, 96% and 3%.
For `COc1ccc2ncc(F)c(CCN3CCC(CNC(=O)C(=O)c4c[nH]c5ccccc45)CC3)c2n1`, in that order: 100%, 99% and 48%.
Take `COc1cc2c(cc1C(F)(F)F)N(C(=O)Nc1cc(F)cc(-c3cncnc3)c1)CC2`: the Inhibition with Plasmodium falciparum [1] was 97%; in the experiment with Plasmodium falciparum [2], 52%; in the experiment on HepG2 it was 15%.

The record behind these values is ChEMBL document CHEMBL1157539, “Thousands of chemical starting points for antimalarial lead identification” (Nature, 2010).
